Assay [1] addresses Lysosomal acid glucosylceramidase (Homo sapiens) (UniProt P04062). In words: Glucocerebrosidase-p2 (AID 348; in the data active = potency below about 10 µM; note: potency is the fitted concentration of half-maximal effect). To be noted: purified GBA, blue fluorogenic substrate, 40 min. In short, it runs like this: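 Normal human glucocerebrosidase (0.2 nM) with blue fluorogenic substrate (80 uM final) in citrate/phosphate pH 5.9 with 10mM sodium taurocholate, 0.01% tween-20; 40 min RT, NaOH/glycine stop; fluorescence Ex 365/Em 440; AC50 from a titration from 0.6 nM upwards.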

The nature of assay [2]: AP1 Signaling Pathway (AID 357). Note: % is set by controls: 0 for no effect and ±100 for the full control effect. The note with it: ME-180 AP-1-bla reporter, EGF-induced, beta-lactamase ratio, 5 h; at 7.69 µM (top of the series) unless noted. In short, it runs like this: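 A ratiometric CCF4 readout (405 nm excitation; 460 and 530 nm emission) quantified AP-1-driven beta-lactamase in ME-180 cells after 5 h with compound and EC50 EGF; AC50 values were derived for activators and inhibitors.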

Assay [3] has as its target Cytochrome P450 1A2 (Homo sapiens) (UniProt P05177). In words: p450-cyp1a2 (AID 410; calls by dose curve; note: potency is the fitted concentration of half-maximal effect;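 for activity change, negative = inhibition: -100% = full effect of reference inhibitor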). The note with it: recombinant CYP1A2, luciferin-ME demethylation, luminescence; series mostly up to 57 µM. In a few lines:
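Read-out is luminescence from luciferin produced by CYP1A2 demethylation of Luciferin-ME (100uM, at Km). Detection reagent stopped the 60 min NADPH-dependent reaction; signals were normalized to 57 uM furafylline.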

Assay [4] can be described thus: NFAT Signaling Pathway (AID 444).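 Note: carbachol stimulus at about its EC50 of 1 µM final; % is set by controls: 0 for no effect and ±100 for the full control effect.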 The note with it: Jurkat NFAT-bla M1, carbachol, beta-lactamase ratio, 5 h; at 7.69 µM (top of the series) unless noted. In short, it runs like this:
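Jurkat cells with NFAT-driven β-lactamase reporter and co-expressed M1 receptor, stimulated with carbachol (final 1 uM, ~EC50), compound titration, 5 h at 37 °C. CCF4 loaded 1 h at RT; 460/530 nm ratio gave %activity and AC50.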

Assay [5] can be described thus: Stat Signaling Pathway (AID 446).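 Note: ME-180 cervical cancer cells given 40 pM IL-6 alongside compound; SIE-controlled beta-lactamase reporter measured as 460/530 nm FRET emission ratio; % is set by controls: 0 for no effect and ±100 for the full control effect.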 The note with it: ME-180 SIE beta-lactamase reporter, IL-6 stimulated, 5 h; at 7.69 µM (top of the series) unless noted. In a few lines: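 Compound effects on IL-6-induced STAT reporter activity were measured in ME-180 cells. After overnight culture, cells were co-treated with 40 pM IL-6 for 5 hrs before beta-lactamase substrate loading at room temperature.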

In assay [6] the target is Glucocorticoid receptor (Homo sapiens) (UniProt P04150). Briefly: GR-EFC Redistribution (AID 451; calls by dose curve; note: potency is the fitted concentration of half-maximal effect). The note with it: CHO-K1 GR-EFC translocation, beta-gal luminescence, 2 h. In a few lines:
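CHO-K1 cells expressing nuclear EA and GR-ED fragments of b-gal; compounds titrated up to 46 uM final, 2 h at 37 C. GR nuclear translocation read as complemented b-gal luminescence after 1 h RT detection.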

The target in assay [7] is Mitogen-activated protein kinase 10 (Mus musculus) (UniProt Q61831). In words: JNK3 AlphaScreen Assay (AID 530).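 Note: kinase came from lysate of stimulated human HepG2 cells; signal reports phosphorylation of biotinylated GST-cJun 1-79 at Ser73 with 10 µM ATP; % is set by controls: 0 for no effect and ±100 for the full control effect.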 The note with it: JNK3 lysate, c-Jun phosphorylation; series mostly up to 57.1 µM. In a few lines:
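HepG2 lysate (IL-1b/TNFa pre-activated) + biotin-GST-cJun 1-79 + anti-pSer73 cJun; cpd titration, 15 min RT; ATP 10 uM start; Tris pH 7.6, MgCl2, DTT, vanadate; beads in EDTA buffer; AlphaScreen.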
(In general: Bead proximity is the source of the signal in Alpha formats.)

In assay [8] the target is 3',5'-cyclic-AMP phosphodiesterase 4B (Homo sapiens) (UniProt Q07343). In words: qHTS Assay for Inhibitors of PDE-IV (AID 607; active = well fitted activation curve with a large enough effect in the main read-out, with a control signal flat, not every such curve was filed as active; note: % of control where 0% means no effect). To be noted: HEK293 ACTOne CNG channel cells, membrane potential fluorescence; series mostly up to 22.9 µM. In a few lines:
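ACTOne HEK293 cells carry a modified cAMP-gated CNG channel and express endogenous PDE4; plated 1000 cells/well, compounds up to 22.9 uM final. Membrane-potential dye fluorescence (ex 535/em 590) was read; parental cells received 10 uM forskolin + 100 uM RO 20-1724.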
(Quantitative high-throughput screening tests each substance at several concentrations.)

In assay [9] the target is Cytochrome P450 3A4 (Homo sapiens) (UniProt P08684). Briefly: qHTS Assay for Activators of Cytochrome P450 3A4 (AID 885; active = well fitted curve in the direction sought with a large enough effect; an effect the other way counts as inactive or inconclusive; note: nearly all actives have a fitted effect of over 65% in size). The note with it: recombinant CYP3A4, Luciferin-PPXE luminescence, 60 min; series mostly up to 57.1 µM. In a few lines:
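CYP3A4 activity: Luciferin-PPXE O-dealkylation, 25uM substrate, 200mM KPO4, RT throughout. Read-out is luciferase luminescence; higher values reflect activation.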

For assay [10], the target named is Cytochrome P450 2D6 (Homo sapiens) (UniProt P10635). In words: qHTS Assay for Inhibitors and Substrates of Cytochrome P450 2D6 (AID 891; active = well fitted curve in the direction sought with a large enough effect; an effect the other way counts as inactive or inconclusive; note: potency is the fitted concentration of half-maximal effect; nearly all actives have a fitted effect of over 60% in size). The note with it: recombinant CYP2D6, luciferin-ME EGE luminescence; series mostly up to 57.1 µM. In short, it runs like this:
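Luminescent read-out of luciferin formed by 5 nM human CYP2D6 demethylating 30 uM Luciferin-ME EGE (Km level) over 60 min at room temperature after NADPH regeneration addition. Data normalized to full inhibition by 1.43 uM quinidine.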

Assay [11] is described as follows: qHTS Assay for Lipid Storage Modulators (AID 1519; calls by dose curve). To be noted: Drosophila S3 cells, BODIPY lipid droplet/cell ratio, laser cytometry, cells loaded with oleic acid; for activity change, negative = inhibition: at 57.5 µM (top of the series). In a few lines: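 Cells seeded at 5,000 per well were treated with compounds over a concentration series and loaded with oleic acid (400 uM, as added). Lipid droplet fluorescence (488 nm excitation, 500-530 nm channel) was read by laser-scanning cytometry and normalized to 20 uM Triacsin C.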

Assay [12] in a line: Primary qHTS for small molecule stabilizers of the endoplasmic reticulum resident proteome: Secreted ER Calcium Modulated Protein (SERCaMP) assay (AID 1508630; active = well fitted curve in the direction sought with a large enough effect; an effect the other way counts as inactive or inconclusive; note: % is set by controls: 0 for no effect and ±100 for the full control effect). The note with it: SH-SY5Y GLuc-SERCaMP (Gaussia luciferase released on ER calcium loss) secretion, thapsigargin, luminescence; series mostly up to 38.4 µM. In short, it runs like this: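 The SH-SY5Y reporter protocol was run at 3 concentrations up to 38.3 uM (primary) or 11 concentrations (follow-up): 16 h compound, 100 nM thapsigargin for 4 h, then extracellular luciferase luminescence.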

The target of assay [13] is Cytochrome P450 2C19 (Homo sapiens) (UniProt P33261). In words: qHTS Assay for Inhibitors and Substrates of Cytochrome P450 2C19 (AID 899; active = well fitted curve in the direction sought with a large enough effect; an effect the other way counts as inactive or inconclusive; note: potency is the fitted concentration of half-maximal effect; nearly all actives have a fitted effect of over 60% in size). To be noted: recombinant CYP2C19, luciferin-H EGE luminescence; series mostly up to 57.1 µM. In short, it runs like this: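 Signal comes from luciferase acting on luciferin released by CYP2C19-mediated hydroxylation of Luciferin-H EGE, 10uM (KM). Assay mix: 5nM enzyme, 50mM KPO4; 60 min at 37C with NADPH regeneration. Data normalized against 57uM ketoconazole.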

A short description of assay [14]: qHTS Assay for Identification of Small Molecule Agonists for Hypoxia Response Element Signaling Pathway (AID 914; active = well fitted activation curve with a large enough effect in the signal ratio, with a control signal flat, not every such curve was filed as active; the % refers to the signal ratio; note: % of control where 0% means no effect). To be noted: ME-180 (cervical carcinoma) HRE-bla reporter, beta-lactamase ratio, CoCl2, 17 h; activation: stronger effect = higher value. In short, it runs like this: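 A beta-lactamase reporter under hypoxia response element control in ME-180 cells served as the system. Compound titrations plus EC50 CoCl2 ran 17 h at 37 degrees Celsius; AC50 values were fitted from %Activity.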

Setting [15] is: measured here: cell count channel max response.
Setting [16] is: measured here: lipid channel max response.

The values that follow come from PubChem BioAssay (NCATS).

SMILES strings stand for the structures. Results filed as inconclusive are left out. Calls of active or inactive are those of the source. Unless noted, calls come from the whole dose curve; as a rule, active = well fitted curve in either direction with a large enough effect (not every such curve was filed as active); inconclusive = small, poorly fitted or top-dose-only effect, or another doubt; inactive = flat fitted curve, though single readings scatter.

Cytochrome P450 1A2 (Homo sapiens), sequence (P05177 whole entry, looked up): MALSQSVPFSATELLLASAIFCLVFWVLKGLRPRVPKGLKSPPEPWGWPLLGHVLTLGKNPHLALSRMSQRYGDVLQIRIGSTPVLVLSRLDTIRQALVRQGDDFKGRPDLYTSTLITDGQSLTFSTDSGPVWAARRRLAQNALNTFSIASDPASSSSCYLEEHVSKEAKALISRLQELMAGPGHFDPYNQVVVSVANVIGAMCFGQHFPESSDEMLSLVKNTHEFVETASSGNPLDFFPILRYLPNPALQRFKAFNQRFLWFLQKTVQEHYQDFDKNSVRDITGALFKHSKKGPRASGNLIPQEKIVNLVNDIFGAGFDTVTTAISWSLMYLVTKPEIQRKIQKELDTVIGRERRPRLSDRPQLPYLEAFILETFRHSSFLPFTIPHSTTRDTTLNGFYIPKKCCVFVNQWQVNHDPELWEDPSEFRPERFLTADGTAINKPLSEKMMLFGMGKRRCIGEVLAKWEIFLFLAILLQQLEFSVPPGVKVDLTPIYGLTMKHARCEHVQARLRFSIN
Glucocorticoid receptor (Homo sapiens), sequence (P04150 whole entry, looked up, the tested form may be a part): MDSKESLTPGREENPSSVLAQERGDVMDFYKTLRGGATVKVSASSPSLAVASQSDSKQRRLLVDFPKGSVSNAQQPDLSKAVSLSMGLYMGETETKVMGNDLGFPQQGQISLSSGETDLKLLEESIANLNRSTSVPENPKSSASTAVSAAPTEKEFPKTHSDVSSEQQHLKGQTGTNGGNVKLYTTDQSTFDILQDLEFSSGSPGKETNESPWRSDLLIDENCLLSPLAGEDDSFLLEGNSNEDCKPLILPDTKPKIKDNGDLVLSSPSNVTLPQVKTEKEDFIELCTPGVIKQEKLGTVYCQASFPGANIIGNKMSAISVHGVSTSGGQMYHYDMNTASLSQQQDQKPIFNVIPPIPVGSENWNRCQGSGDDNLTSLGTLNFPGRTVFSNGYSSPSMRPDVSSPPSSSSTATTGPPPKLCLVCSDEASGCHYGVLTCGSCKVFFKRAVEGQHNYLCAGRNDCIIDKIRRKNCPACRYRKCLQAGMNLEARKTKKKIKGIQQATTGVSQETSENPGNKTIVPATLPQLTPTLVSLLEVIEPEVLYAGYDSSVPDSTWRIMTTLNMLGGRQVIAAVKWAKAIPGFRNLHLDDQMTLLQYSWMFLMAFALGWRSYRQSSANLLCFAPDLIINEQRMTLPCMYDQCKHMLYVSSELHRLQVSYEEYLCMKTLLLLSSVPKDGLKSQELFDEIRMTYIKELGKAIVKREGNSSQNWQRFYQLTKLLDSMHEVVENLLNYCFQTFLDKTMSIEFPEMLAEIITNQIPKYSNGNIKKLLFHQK
3',5'-cyclic-AMP phosphodiesterase 4B (Homo sapiens), sequence (Q07343 whole entry, looked up): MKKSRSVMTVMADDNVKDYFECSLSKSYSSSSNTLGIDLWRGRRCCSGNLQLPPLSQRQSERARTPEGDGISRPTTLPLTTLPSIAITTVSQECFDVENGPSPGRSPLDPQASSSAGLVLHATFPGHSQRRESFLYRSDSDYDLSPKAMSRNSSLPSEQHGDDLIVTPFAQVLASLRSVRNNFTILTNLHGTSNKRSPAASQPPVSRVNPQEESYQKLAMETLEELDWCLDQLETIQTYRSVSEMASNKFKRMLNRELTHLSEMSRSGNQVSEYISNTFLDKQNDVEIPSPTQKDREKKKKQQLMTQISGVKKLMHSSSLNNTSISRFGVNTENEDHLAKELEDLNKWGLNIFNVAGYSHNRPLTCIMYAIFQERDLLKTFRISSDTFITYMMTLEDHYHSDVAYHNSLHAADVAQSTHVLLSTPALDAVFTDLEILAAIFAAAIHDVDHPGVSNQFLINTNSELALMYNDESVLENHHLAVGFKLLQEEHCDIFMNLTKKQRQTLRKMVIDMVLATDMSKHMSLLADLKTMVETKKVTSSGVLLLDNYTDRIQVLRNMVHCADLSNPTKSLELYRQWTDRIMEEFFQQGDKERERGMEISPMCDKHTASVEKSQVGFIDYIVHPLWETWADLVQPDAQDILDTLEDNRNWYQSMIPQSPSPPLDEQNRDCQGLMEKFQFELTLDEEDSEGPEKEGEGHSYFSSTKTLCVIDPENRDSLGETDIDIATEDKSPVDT
Lysosomal acid glucosylceramidase (Homo sapiens), sequence (P04062 whole entry, looked up): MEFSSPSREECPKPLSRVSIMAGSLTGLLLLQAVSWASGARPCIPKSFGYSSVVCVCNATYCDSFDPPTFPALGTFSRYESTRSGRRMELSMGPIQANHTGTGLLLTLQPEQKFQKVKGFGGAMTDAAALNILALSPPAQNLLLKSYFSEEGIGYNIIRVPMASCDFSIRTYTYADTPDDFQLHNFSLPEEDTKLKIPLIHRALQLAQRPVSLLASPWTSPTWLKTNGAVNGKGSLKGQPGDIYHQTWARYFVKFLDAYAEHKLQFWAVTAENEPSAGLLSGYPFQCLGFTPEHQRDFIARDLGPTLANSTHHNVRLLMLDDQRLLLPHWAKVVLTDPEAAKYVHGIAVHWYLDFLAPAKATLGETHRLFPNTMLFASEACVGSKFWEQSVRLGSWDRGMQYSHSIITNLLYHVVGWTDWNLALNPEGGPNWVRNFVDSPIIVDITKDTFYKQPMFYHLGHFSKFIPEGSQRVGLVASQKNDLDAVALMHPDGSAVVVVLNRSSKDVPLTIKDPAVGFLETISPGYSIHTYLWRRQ
Cytochrome P450 3A4 (Homo sapiens), sequence (P08684 whole entry, looked up): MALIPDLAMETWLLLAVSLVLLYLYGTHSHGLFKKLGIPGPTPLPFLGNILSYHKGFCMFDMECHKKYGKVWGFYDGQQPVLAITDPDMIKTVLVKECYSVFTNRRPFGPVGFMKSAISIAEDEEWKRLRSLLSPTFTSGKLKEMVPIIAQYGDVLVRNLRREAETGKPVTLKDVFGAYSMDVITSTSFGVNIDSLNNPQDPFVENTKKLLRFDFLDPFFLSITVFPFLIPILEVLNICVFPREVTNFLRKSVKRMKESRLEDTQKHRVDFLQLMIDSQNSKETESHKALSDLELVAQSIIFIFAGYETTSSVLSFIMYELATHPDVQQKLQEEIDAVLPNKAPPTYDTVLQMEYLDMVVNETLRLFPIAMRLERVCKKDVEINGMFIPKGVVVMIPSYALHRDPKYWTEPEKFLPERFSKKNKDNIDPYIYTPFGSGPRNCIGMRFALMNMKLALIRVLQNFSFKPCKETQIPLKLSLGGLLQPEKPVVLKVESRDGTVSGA
Cytochrome P450 2C19 (Homo sapiens), sequence (P33261 whole entry, looked up): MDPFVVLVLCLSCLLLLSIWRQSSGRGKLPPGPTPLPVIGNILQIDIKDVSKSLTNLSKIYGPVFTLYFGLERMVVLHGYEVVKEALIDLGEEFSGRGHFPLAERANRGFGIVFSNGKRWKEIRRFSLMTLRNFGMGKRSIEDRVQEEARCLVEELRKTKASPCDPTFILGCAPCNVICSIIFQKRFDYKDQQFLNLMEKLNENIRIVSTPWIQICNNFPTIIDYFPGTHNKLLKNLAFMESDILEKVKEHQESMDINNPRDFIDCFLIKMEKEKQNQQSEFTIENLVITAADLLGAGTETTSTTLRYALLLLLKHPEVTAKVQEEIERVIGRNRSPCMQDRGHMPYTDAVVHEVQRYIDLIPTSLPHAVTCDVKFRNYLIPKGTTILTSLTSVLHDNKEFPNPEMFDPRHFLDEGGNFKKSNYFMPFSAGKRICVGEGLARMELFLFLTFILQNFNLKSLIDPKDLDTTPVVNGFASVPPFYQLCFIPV
Cytochrome P450 2D6 (Homo sapiens), sequence (P10635 whole entry, looked up): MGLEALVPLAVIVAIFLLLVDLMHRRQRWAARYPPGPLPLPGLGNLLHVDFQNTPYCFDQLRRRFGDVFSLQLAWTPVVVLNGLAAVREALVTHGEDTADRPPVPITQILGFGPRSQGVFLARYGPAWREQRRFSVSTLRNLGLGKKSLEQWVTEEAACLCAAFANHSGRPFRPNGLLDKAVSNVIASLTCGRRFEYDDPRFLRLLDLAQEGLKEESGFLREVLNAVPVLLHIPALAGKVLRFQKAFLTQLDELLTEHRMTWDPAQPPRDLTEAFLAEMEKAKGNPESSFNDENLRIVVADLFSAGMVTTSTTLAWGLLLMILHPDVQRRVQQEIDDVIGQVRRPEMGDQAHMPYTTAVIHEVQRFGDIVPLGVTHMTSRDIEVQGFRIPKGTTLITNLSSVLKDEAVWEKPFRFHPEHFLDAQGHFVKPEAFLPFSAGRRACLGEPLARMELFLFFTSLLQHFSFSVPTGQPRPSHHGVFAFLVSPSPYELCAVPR

For the compound `COC(=O)N1CCC2(CCCN(Cc3ccccc3OC)C2)CC1`, the Potency in [1] was > 11.4 µM (inactive); in [6], > 46 µM (inactive); in assay [10] it was 3.16 µM (active). Also, the activity change, negative = inhibition in assay [2] is -7.44% (inactive); in assay [4], -73.7% (active); in assay [11], -2.47% (inactive). Moreover, the Potency result in [3], in [8], in [9] and in assay [12] was “inactive” in each case. Besides, in assay [5], the activity, negative = inhibition is -10.7% (inactive). Further, the compound was called inactive in assay [7]. The max response in assay [11] (setting [15]) worked out at 15.3%; in [11] (setting [16]), 15.9%.

As to `N#Cc1cccc(NC(=O)N2CC[C@@]3(CCCN(C(=O)c4ccncc4)C3)C2)c1`, the Potency was > 11.4 µM (inactive) in assay [1] and > 46 µM (inactive) in assay [6]. Besides, the figures for the activity change, negative = inhibition in assay [2], in assay [4] and in assay [11] were -19.8% (inactive), 1.61% (inactive) and 1.67% (inactive), respectively. Moreover, the Potency result in assay [3], in assay [8], in assay [9] and in assay [12] was “inactive” in each case. Also, the activity, negative = inhibition in assay [5] is 4.09% (inactive). In assay [7], the compound was called inactive. Further, the max response in [11] (setting [15]) came out at 17.2%; in [11] (setting [16]), 21.1%.

With `CC(C)NC(=O)N1CC2(CCN(C(=O)c3ccncc3)CC2)C1`, the Potency in assay [1] was > 11.4 µM (inactive); in assay [6], > 46 µM (inactive). Besides, the activity change, negative = inhibition in assay [2] was 13% (inactive); in assay [4] it was 10.6% (inactive); in [11] it was -0.244% (inactive). Besides, the Potency result in assay [3], in [8], in assay [9] and in [12] was “inactive” throughout. In assay [5], the activity, negative = inhibition is 7.63% (inactive). The result in [7] was inactive. Further, the max response in assay [11] (setting [15]) came out at 11.6%; in assay [11] (setting [16]) it was 15.6%.

As for `O=C(c1ccco1)N1CCC[C@@]2(CCN(c3ccccc3)C2)C1`, the Potency was > 11.4 µM (inactive) in assay [1], 7.94 µM (active) in assay [3], > 46 µM (inactive) in assay [6] and 5.01 µM (active) in assay [13]. For the same compound, the activity change, negative = inhibition in [2] is -8.72% (inactive); in assay [4], -13.1% (inactive); in assay [11], -7.59% (inactive). Further, the activity, negative = inhibition in assay [5] is -4.84% (inactive). In [7], the outcome was inactive. Besides, the Potency result in [8], in assay [9] and in [12] was “inactive” in each case. Further, the max response in [11] (setting [15]) stood at 11.4%; in assay [11] (setting [16]), 4.34%.

As to `CC(C)NC(=O)N1CC2(CCN(C(=O)c3ccco3)CC2)C1`, the Potency in assay [1] was > 11.4 µM (inactive); in assay [6], > 46 µM (inactive). The activity change, negative = inhibition is -14.7% (inactive) in [2], 16.4% (inactive) in assay [4] and -0.739% (inactive) in [11]. The Potency entry in [3], in assay [8] and in assay [12] was “inactive” throughout. Moreover, the activity, negative = inhibition in assay [5] is -2.76% (inactive). For the same compound, the call in assay [7] was inactive. In assay [14], the activation is 0.544% (inactive). Also, the values for the max response in assay [11] (setting [15]) and in assay [11] (setting [16]) were -15.7% and -15.1%, respectively.

For `N#Cc1cccc(NC(=O)N2CCC3(CC2)CCN(C(=O)c2csnn2)CC3)c1`, the Potency was > 11.4 µM (inactive) in assay [1] and > 46 µM (inactive) in [6]. Further, the results for the activity change, negative = inhibition in [2], in assay [4] and in assay [11] were -16.5% (inactive), 11.9% (inactive) and 5.57% (inactive), respectively. In addition, the Potency result in [3], in assay [8], in assay [9] and in assay [12] was “inactive” throughout. For the same compound, in assay [5], the activity, negative = inhibition was -0.506% (inactive). For the same compound, the call in assay [7] was inactive. Moreover, the activation in [14] was -0.636% (inactive). Also, the max response in assay [11] (setting [15]) turned out to be 15%; in [11] (setting [16]), 22.3%.

For `O=C(c1ccco1)N1CCC[C@@]2(CCN(Cc3ccccc3)C2)C1`, the values for the Potency in [1] and in assay [6] were > 11.4 µM (inactive) and > 46 µM (inactive), respectively. Moreover, the activity change, negative = inhibition was -5.26% (inactive) in assay [2], -3.82% (inactive) in [4] and 2.21% (inactive) in [11]. Also, the Potency entry in [3], in [8], in [9] and in [12] was “inactive” each time. In addition, in assay [5], the activity, negative = inhibition is -7.43% (inactive). The result in assay [7] was inactive. Besides, the max response in [11] (setting [15]) is -0.541%; in [11] (setting [16]) it was 7.17%.
